Source: the supplement of paper PMC10338343
± gives the standard deviation. The full ranking holds about 6,200 sequences; the median of “pre-steady-state target cleavage rate” is about 0.29, and the highest 2% start at about 2. The sample as a whole holds a higher share of the highest values than the screen did.

tested on: MIWI (PIWIL1) piRISC loaded with piRNA #1 (30 nt); assay: pre-steady-state target cleavage rate (min^-1); MIWI and MILI are mouse PIWI proteins and EfPiwi is from a freshwater sponge; tags in brackets are library labels; higher = faster piRNA-guided slicing of the target; details: guide: piRNA #1 5'p-UGAGGUAGUAGGUUGUAUAGUAUCCAGAGG; auxiliary factor: 500 nM mouse GTSF1
Description: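 Cleave-'n-Seq: a library of target RNAs (target site embedded in constant flanks, ACAGCATTCCGCGTTAGTGATATCCG... 5' flank; DNA-blocked outside the site) at 0.1 nM was incubated with 1 nM active mouse MILI or MIWI piRISC (synthetic 5'-monophosphorylated piRNA guide) with or without 500 nM mouse GTSF1 at 33 °C for 1 min to 16 h. Uncleaved targets were sequenced and normalised to non-target controls, and the pooled three trials were fitted to a burst-and-steady-state model to give the pre-steady-state cleavage rate (min^-1; k3 is constrained to at most 1e-4). Sequence is the target site only; target names encode pairing extent (gX:gY) and contiguous / 1-mismatch / 2-mismatch / bulge geometry. Fits with R² ≤ 0 are excluded.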

Row | Sequence | pre-steady-state target cleavage rate
1 | GGACUCGAUACAAUACAACCUACUACCUCA | 1.46 ± 0.095
2 | GGUCAUGGAUACUAUACAACCUACUACCUCA | 1.85 ± 0.11
3 | GCUCAUGGAUACUAUACAACCUACUACCUCA | 1.98 ± 0.1
4 | GCUCUCGAUACUAUUCAACCUACUACCUCA | 1.86 ± 0.11
5 | GGUCUGGAUACUAUACAACCUACUACCUCCA | 2.06 ± 0.12
6 | GGAGACCAUACUAUACAACCUACUACCUACA | 1.77 ± 0.18
7 | GGACUCGAUACUAUACAACCUACUACCACA | 0.579 ± 0.063
8 | GGAGACGAUACUUUACAACCUACUAGCUCA | 0.142 ± 0.027
9 | GGAGACCUUACUAUACAACCUACUACCCCA | 0.956 ± 0.086
10 | GGAGAGCAUACUAUACAACGUACUACCUCA | 0.557 ± 0.036
11 | GGAGACGAUACUAUACUAGCUACUACCUCA | 0.579 ± 0.048
12 | CCUCACGAUACUAUACAACCUACUACCUCA | 2.1 ± 0.12
13 | CCUCGGAUACUAUACAACCUACUACCUCA | 1.96 ± 0.13
14 | CCUCUGCAUUCUAUACAACCUACUACCUCA | 2.13 ± 0.13
15 | GCUCUGGAUACUAAAGAACCUACUACCUCA | 1.17 ± 0.087
16 | GGUGCUGGAUACUAUACAACCUACUACCUCA | 1.85 ± 0.11
17 | CCUCUAGGAUACUAUACAACCUACUACCUCA | 2.12 ± 0.12
18 | GGAGACCUUACUAUACAUGGUACUACCUCA | 0.00452 ± 0.0025
19 | CCUCUGGAUACUAUGCAACCUACUACCUCA | 2.09 ± 0.13
20 | CCACUGGAAACUAUACAACCUACUACCUCA | 2.06 ± 0.11
21 | CCUCUGGUUACUUUACAACCUACUACCUCA | 2.24 ± 0.16
22 | ACUCUGGAUACUAUACAACCUACUACCUCA | 2.19 ± 0.13
23 | CCUCAGGAUACUAAACAACCUACUACCUCA | 2.07 ± 0.12

Row | Sequence | pre-steady-state target cleavage rate
24 | GGUCACCAUACUAUACAACCUACUACCUCA | 1.77 ± 0.11
25 | CCUCUGGUUACUAUACAACCUACAACCUCA | 1.28 ± 0.089
26 | CCUUGGAUACUAUACAACCUACUACCUCA | 2.26 ± 0.14
27 | GCUCUGGUUACUUUACAACCUACUACCUCA | 1.7 ± 0.089
28 | GGAGACCUUAGUAUACUACCUACUACCUCA | 0.0222 ± 0.0051
29 | CCUCUGGAUACUAUACAACCUACUACCUCCA | 2.27 ± 0.14
30 | CCUCUGGAUACUUACAACCUACUACCUCA | 1.3 ± 0.12
31 | GGUCUGGAUACUAUUCAACCUACAACCUCA | 0.28 ± 0.033
32 | GGAGACCUAUGAUAAGUACCUACUACCUCA | < 0.0001
33 | GCUCUGGAUACUAUACAACCUACUACCUUCA | 1.9 ± 0.13
34 | CCUCAGGAUACUAUACAACCUACUAGCUCA | 1.13 ± 0.056
35 | GGAGUGGUUACUAUACAACCUAGUACCUCA | 0.371 ± 0.05
36 | GCUUGGAUACUAUACAACCUACUACCUCA | 1.87 ± 0.12
37 | CCUCGGGAUACUAUACAACCUACUACCUCA | 2.3 ± 0.16
38 | GGUCAGGAUACUAUUCAACCUACUACCUCA | 1.79 ± 0.1
39 | CCUCAGGAUUCUAUACAACCUACUACCUCA | 2.24 ± 0.13
40 | GGAGACGAUACUAUUCAUCCUACUACCUCA | 1.09 ± 0.061
41 | GGUCUGGAUUCUAUAGAACCUACUACCUCA | 0.979 ± 0.064
42 | GCUCUGGAUACUAUACAACCUACUACCUAA | 1.83 ± 0.12
43 | CCUCUGGUUACUAUUCAACCUACUACCUCA | 2.15 ± 0.14
44 | GGUCAGGAUACAAUACAACCUACUACCUCA | 1.69 ± 0.1
45 | CCUCUGGAUACUAUUCAACCUACAACCUCA | 1.62 ± 0.13
46 | GGACUGGAUACUAUACAACGUUCUACCUCA | 0.107 ± 0.014

Row | Sequence | pre-steady-state target cleavage rate
47 | GGUCUGGAAACUAUUCAACCUACUACCUCA | 1.58 ± 0.096
48 | GGACUUGGAUACUAUACAACCUACUACCUCA | 1.78 ± 0.11
49 | GGAGUGGAUACUGAUACAACCUACUACCUCA | 1.3 ± 0.098
50 | GGUCAGCAUACUAUACAACCUACUACCUCA | 1.81 ± 0.096
51 | GCUCUGGAUACUAUACAACCUACCUACCUCA | 1.63 ± 0.091
52 | GGAGACCUAUCUAUACAACCUACUCACCUCA | 0.537 ± 0.059
53 | GGUUGGAUACUAUACAACCUACUACCUCA | 1.78 ± 0.1
54 | GGAGAGGGUACUAUACAACCUACUACCUCA | 1.17 ± 0.051
55 | GCUCUCGAUACUAUACAACCUACUACCUGA | 1.07 ± 0.11
56 | GGAGUGGAUACUAAACAACCUACUUCCUCA | 0.0286 ± 0.0079
57 | CCUCUGGAUACUAAACAACCUACAACCUCA | 1.48 ± 0.12
58 | GCUCAGGAUACUUUACAACCUACUACCUCA | 1.81 ± 0.11
59 | CCUCUGGAUACUAUACAACCUACUACUCA | 1.76 ± 0.15
60 | GGAGACGAUACUAUACAACCUACUACCUUA | 1.35 ± 0.09
61 | GCUCUGGAUACUAUACUAACCUACUACCUCA | 0.00667 ± 0.0041
62 | GGAGACCAUACAAUACAACCUACUAGCUCA | 0.486 ± 0.067
63 | CCUCUGCGAUACUAUACAACCUACUACCUCA | 2.19 ± 0.12
64 | GGUCUAGGAUACUAUACAACCUACUACCUCA | 1.83 ± 0.1
65 | GCUCUGGAUACUAUACAACCUACGACCUCA | 1.22 ± 0.083
66 | GGACUGGAUACUAUACAACCUAUUACCUCA | 0.86 ± 0.075
67 | GGAGUAGAUACUAUACAACCUACUACCUCA | 1.55 ± 0.074
68 | GCUCUGGUUUCUAUACAACCUACUACCUCA | 2 ± 0.12
69 | GGAGACGAUUCAAUACAACCUACUACCUCA | 0.502 ± 0.063

Row | Sequence | pre-steady-state target cleavage rate
70 | GGAGACCAUACUAUACAACCUACUACCUCU [g2:g23:cont:t1U] | 1.7 ± 0.11
71 | GGACUGGAUACUAUACAACCUAGAACCUCA | 0.0154 ± 0.004
72 | GGUCUGGAUUCUAAACAACCUACUACCUCA | 1.23 ± 0.071
73 | GGUCUGGAUACUAUACAACCUACUUACCUCA | 1.23 ± 0.084
74 | GGUCUUGGAUACUAUACAACCUACUACCUCA | 1.87 ± 0.11
75 | GCUCAGGAUACUAUACAACCUACUACCACA | 1.75 ± 0.1
76 | GCACUCGAUACUAUACAACCUACUACCUCA | 1.43 ± 0.059
77 | CCUCAGGUUACUAUACAACCUACUACCUCA | 2.5 ± 0.16
78 | GGACAGGAUACUAUUCAACCUACUACCUCA | 1.69 ± 0.11
79 | CCUCUGGAUAGUAUACAACCUACUUCCUCA | 0.21 ± 0.034
80 | GGAGACCAUUCUUUACAACCUACUACCUCA | 0.387 ± 0.059
81 | CCUCAGGAUACUAUUCAACCUACUACCUCA | 2.22 ± 0.14
82 | GCUCUCGAUACUAUACAACCUACUACCACA | 2.17 ± 0.15
83 | GGUCUGGAUACAUACAACCUACUACCUCA | 1.44 ± 0.11
84 | GGAGUCCAUACUAUACAACCUACUACCUCA | 1.63 ± 0.091
85 | CCUCUGGAUACUAUACAACCACUACCUCA | 0.033 ± 0.0096
86 | GCUCUGGAUAGUAUACUACCUACUACCUCA | 0.858 ± 0.049
87 | GCUCUGGAUACUUACAACCUACUACCUCA | 1.18 ± 0.1
88 | GGAGUGGAUACUAUAGAACCUACUACCUCA | 1.34 ± 0.076
89 | GCUCUGGAUACUAUACCAACCUACUACCUCA | 0.392 ± 0.075
90 | CCUCUGGAAACUAUUCAACCUACUACCUCA | 2.02 ± 0.13
91 | GGAGACGAUUCUAUACAACCUACUACGUCA | 0.92 ± 0.069
